Screening results: PubChem BioAssay, National Center for Advancing Translational Sciences (NCATS)
HT1080 IDH1KD tx: qHTS for induction of synthetic lethality in tumor cells producing 2HG: qHTS for the HT-1080-IDH1KD cell line; 360,000 tested, 2% active; HT-1080 IDH1 knockdown viability, ATP luminescence, 48 h; AID 686971, 2013; Potency, µM (highest dose often 46.1 µM), hits mostly cytotoxic
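After a 2 h attachment period, IDH1KD HT-1080 cells took pin-transferred compound for 48 h at 37 °C; ATP-based luminescence after 10 min room-temperature reagent incubation reported viability.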
TDP1 cell CPT: qHTS for Inhibitors of human tyrosyl-DNA phosphodiesterase 1 (TDP1): qHTS in cells in presence of CPT; 420,000 tested, 12% active; chicken DT40 Tdp1-/-;hTDP1 cells + 20 nM CPT, ATP luminescence, 48 h; Potency, µM (doses to about 46.2 µM), hits mostly inhibitors; AID 686979, 2013; also: nearly all actives have a fitted effect of over 55% in size
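Chicken DT40 Tdp1-/- cells complemented with human TDP1, 400 cells/well, exposed to compounds plus 20 nM camptothecin for at least 48 h at 37 C; viability read as ATP content by CellTiter-Glo luminescence.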
HT1080-NT tox: qHTS for induction of synthetic lethality in tumor cells producing 2HG: qHTS for the HT-1080-NT fibrosarcoma cell line; 360,000 tested, 1.6% active; Potency, µM (titrated, usually from 46.1 µM), hits mostly cytotoxic; HT-1080-NT fibrosarcoma viability, CellTiter-Glo ATP luminescence, 48 h;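 also: NT is the 2HG producing partner of a matched IDH1 knockdown line; nearly all actives have a fitted effect of over 55% in size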
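Toxicity toward the 2HG-producing NT line was scored as %Activity, normalised to DMSO and no-cell wells, from CellTiter-Glo luminescence after 48 hours' treatment.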
DT40 TDP1 no CPT: qHTS for Inhibitors of human tyrosyl-DNA phosphodiesterase 1 (TDP1): qHTS in cells in absence of CPT. DT40 Tdp1-/- hTDP1 cells, no CPT, ATP luminescence, 48 h. Potency, µM (doses to about 46.2 µM), hits mostly inhibitors. 420,000 tested, 15% active. AID 686978, 2013; also: nearly all actives have a fitted effect of over 55% in size
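Cells were dispensed at 400 per well, compounds added by pin tool, plates incubated ≥48 hr at 37 °C, then CellTiter-Glo added for 30 min at room temperature before luminescence reading. Line: DT40 Tdp1-/- complemented with hTDP1; camptothecin omitted.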
IL1B secr inh: qHTS for Inhibitors of Inflammasome Signaling: IL-1-beta AlphaLISA Primary Screen | activity change, % at 57.5 µM | THP-1 LPS/ATP IL-1B secretion, AlphaLISA, 16 h; stronger effect = lower value | 360,000 tested, 4.7% active; in the data active = activity change below about -50%; inconclusive = mostly about -30% to -49%
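THP-1 cells pretreated 1 hr with compounds (up to 57.5 uM final), then stimulated with LPS (250 ng/mL final) plus ATP (1.25 mM final); secreted IL-1B measured by AlphaLISA after 16 hr, decreased signal indicating inhibition.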
Each line names hits and unclear results; the compound was inactive in the other large screens. Only some compounds are listed: those with a hit (about 19% of all), similar ones and a draw of the others. Unless noted, calls follow the shape of the dose curve; as a rule, active = well fitted curve in the direction sought with a large enough effect; inconclusive = small, poorly fitted or top-dose-only effect, or another doubt; inactive = no such curve, though single readings can be large; an effect the other way counts as inactive or inconclusive.

COCCNC(=O)c1cc(S(=O)(=O)N(C)C2CCCCC2)ccc1Cl	none
O=C(NCC(F)(F)F)Nc1ccccn1	none
COc1ccccc1CNC(=O)CCN=C1NS(=O)(=O)c2ccccc21	none
Cc1ccc2cc(CN(Cc3ccco3)C(=O)NC3CCCCC3)c(=O)[nH]c2c1C	TDP1 cell CPT 16µM, DT40 TDP1 no CPT 29µM, IL1B secr inh inconclusive
CCOc1ccc(S(=O)(=O)N2CCN(C(=O)C3CSC4(C)CCC(=O)N34)CC2)cc1 (stereo unspecified)	none
COc1ccc2cc(C(=O)C3CCCN(Cc4cnc(N5CCOCC5)s4)C3)ccc2c1 (stereo unspecified)	TDP1 cell CPT inconclusive, DT40 TDP1 no CPT 18µM, IL1B secr inh inconclusive
Cc1cc(C)c(NC(=O)CN(CC(=O)O)CC(=O)O)c(C)c1Br	TDP1 cell CPT inconclusive (no result: HT1080 IDH1KD tx, HT1080-NT tox, IL1B secr inh)
CC(C)OC(=O)CC(=O)CSc1nc2c(cc1C#N)CCCC2	none
COC(=O)c1ccc(C(=O)NC2CCCc3c2cnn3-c2cc(F)cc(F)c2)nc1 (stereo unspecified)	HT1080 IDH1KD tx 16µM, TDP1 cell CPT 2.9µM, HT1080-NT tox inconclusive, DT40 TDP1 no CPT 2.1µM
O=C(CCS(=O)(=O)c1ccccc1)OCc1ccc([N+](=O)[O-])cc1	TDP1 cell CPT inconclusive
O=C(Nc1ccc(NC(=O)c2cc([N+](=O)[O-])ccc2N2CCOCC2)cc1)c1cccs1	TDP1 cell CPT inconclusive, DT40 TDP1 no CPT inconclusive, IL1B secr inh inconclusive
Cc1ccc(-n2c(SCC(=O)NCC3CCCO3)nc3ccccc3c2=O)cc1 (stereo unspecified)	TDP1 cell CPT inconclusive
CC(C)COC(=O)N(C)C[C@H]1OCc2cnnn2CCCC(=O)N([C@H](C)CO)C[C@H]1C	none
CCOCCCNC(=O)/C(C#N)=C/c1cc(OC)c(O)c([N+](=O)[O-])c1	HT1080 IDH1KD tx 4.6µM, TDP1 cell CPT 3.7µM, HT1080-NT tox 6.5µM, DT40 TDP1 no CPT 2.9µM
CCCCCCN(C(=O)CCl)c1ccccc1	HT1080 IDH1KD tx inconclusive, TDP1 cell CPT 16.4µM, HT1080-NT tox 3.66µM, DT40 TDP1 no CPT 10.3µM, IL1B secr inh -66.5
COc1ccc(C(=O)Nc2ccc(Nc3ccccc3)cc2)cc1OC	none
O=C(CCN1CCCCCC1)Nc1ccc2c(c1)OCCO2	none
Cc1ccc(C(C)C)c(OCC(=O)Nc2sc3c(c2C#N)CC(C)(C)NC3(C)C)c1	TDP1 cell CPT inconclusive, DT40 TDP1 no CPT 21µM
COc1ccccc1N1CCN(c2nc3c(S(=O)(=O)c4ccc(C)c(C)c4)nnn3c3ccc(Cl)cc23)CC1	none (no result: HT1080 IDH1KD tx, HT1080-NT tox, IL1B secr inh)
COC(=O)C1=CN(c2ccc(F)cc2)C=C(C(=O)OC)C1c1cccc(Br)c1	TDP1 cell CPT 23.1µM, DT40 TDP1 no CPT inconclusive, IL1B secr inh inconclusive
Cc1ccc(N2C(=O)C3ON(c4ccccc4)C(CC(C)C)C3C2=O)cc1 (stereo unspecified)	none
CCN(C(=O)CSc1nnc(-c2ccc(Cl)cc2)o1)c1ccccc1	TDP1 cell CPT inconclusive, DT40 TDP1 no CPT 21µM (no result: HT1080 IDH1KD tx, HT1080-NT tox, IL1B secr inh)
COc1ccc(-c2noc(CNC(=O)c3cc(OC)c(OC)c(OC)c3)n2)cc1	none (no result: HT1080 IDH1KD tx, HT1080-NT tox, IL1B secr inh)
CC(=O)N1CCN(C(=O)c2cc(-c3cccc4ccccc34)nc3ccccc23)CC1	TDP1 cell CPT 15µM, DT40 TDP1 no CPT 16µM
Cc1nn(-c2ccccc2)c(C)c1C(=O)OCC(=O)Nc1ccccc1F	HT1080 IDH1KD tx inconclusive, TDP1 cell CPT inconclusive
Nn1c(SCC(=O)NC2CCCc3ccccc32)nnc1-c1cccs1 (stereo unspecified)	DT40 TDP1 no CPT inconclusive
CCOC(=O)c1nnc(-c2ccc(C)cc2)nc1Sc1cccc(Cl)c1	TDP1 cell CPT 9.2µM, DT40 TDP1 no CPT inconclusive
CC1CCN(CCCCOc2ccc(Br)cc2)CC1	TDP1 cell CPT inconclusive, DT40 TDP1 no CPT inconclusive
COc1cccc(CNC(=O)c2ccc(-c3nc(CS(=O)c4ccccc4)c(C)o3)cc2)c1 (stereo unspecified)	TDP1 cell CPT inconclusive, DT40 TDP1 no CPT 16.4µM (no result: HT1080 IDH1KD tx, HT1080-NT tox, IL1B secr inh)
O=c1[nH]c(/C=C\c2cccs2)nc(O)c1[N+](=O)[O-]	none
CCCCC(=O)Nc1ccc2c(c1)nc(CCN1CCN(C)CC1)n2C	DT40 TDP1 no CPT inconclusive
CC(c1nnc(SCC(=O)c2c(N)n(C3CC3)c(=O)[nH]c2=O)n1-c1ccc(F)cc1)N(C)C (stereo unspecified)	DT40 TDP1 no CPT 2.91µM
O=C(Cn1c(=O)c2cccn2c2cccnc21)N1CCN(c2ccccc2F)CC1	none
O=C(N=Nc1c(O)[nH]c2ccccc12)c1ccc(CN2CCOCC2)cc1	DT40 TDP1 no CPT inconclusive
CCOc1ccccc1CN1CCC(N2CCOCC2)CC1	none
COc1ccc(NC(=O)C2=NN(c3ccccc3)C(=O)CC2)cn1	TDP1 cell CPT inconclusive
COc1ccc(NS(=O)(=O)c2cc(NC(=O)C3=NN(c4ccccc4)C(=O)CC3)ccc2OC)cc1	TDP1 cell CPT inconclusive, DT40 TDP1 no CPT 0.18µM
O=C(Nc1cccc(C(=O)NC2CCCC2)c1)c1ccccc1	TDP1 cell CPT inconclusive, DT40 TDP1 no CPT inconclusive, IL1B secr inh inconclusive
CN1/C(=C\C(=O)COC(=O)Cn2nnc(-c3ccccc3)n2)C(C)(C)c2ccccc21	HT1080 IDH1KD tx inconclusive, TDP1 cell CPT 4.1µM, DT40 TDP1 no CPT 3.7µM
CN(CC(=O)Nc1ccc(S(=O)(=O)N2CCCC2)cc1)Cc1ccc(Cl)cc1Cl	TDP1 cell CPT 18.4µM, DT40 TDP1 no CPT inconclusive
CCC1CN(C(=O)N2CCC(C(=O)NCCCc3ccccc3)CC2)c2cc(C)ccc2O1 (stereo unspecified)	TDP1 cell CPT inconclusive, DT40 TDP1 no CPT 13µM (no result: HT1080 IDH1KD tx, HT1080-NT tox, IL1B secr inh)
CCC(CC)C1C(C#N)=C(N)Oc2n[nH]c(-c3ccccc3)c21 (stereo unspecified)	TDP1 cell CPT inconclusive, HT1080-NT tox inconclusive, DT40 TDP1 no CPT 26µM
O=C(CCBr)N1CCN(C(=O)CCBr)CC1	none (no result: HT1080 IDH1KD tx, HT1080-NT tox, IL1B secr inh)
COc1ccc(CC(=O)OCC(=O)Nc2ccc(F)cc2)cc1	HT1080 IDH1KD tx inconclusive
